IDE exosite inh: insulin-degrading enzyme (human) exo-site inhibition; AID 1259349; z-score at 20 µM; 17,000 tested, 6.3% active; purified IDE, FL-6b probe fluorescence polarization; active compounds read low; P14735;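 active = z-score of -3 or lower, meaning strong loss of probe binding signal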;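 also: His-tagged human IDE residues 42-1019 made in E. coli with 30 nM FL-6b probe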
Target sequence (P14735 42-1019 limits assumed): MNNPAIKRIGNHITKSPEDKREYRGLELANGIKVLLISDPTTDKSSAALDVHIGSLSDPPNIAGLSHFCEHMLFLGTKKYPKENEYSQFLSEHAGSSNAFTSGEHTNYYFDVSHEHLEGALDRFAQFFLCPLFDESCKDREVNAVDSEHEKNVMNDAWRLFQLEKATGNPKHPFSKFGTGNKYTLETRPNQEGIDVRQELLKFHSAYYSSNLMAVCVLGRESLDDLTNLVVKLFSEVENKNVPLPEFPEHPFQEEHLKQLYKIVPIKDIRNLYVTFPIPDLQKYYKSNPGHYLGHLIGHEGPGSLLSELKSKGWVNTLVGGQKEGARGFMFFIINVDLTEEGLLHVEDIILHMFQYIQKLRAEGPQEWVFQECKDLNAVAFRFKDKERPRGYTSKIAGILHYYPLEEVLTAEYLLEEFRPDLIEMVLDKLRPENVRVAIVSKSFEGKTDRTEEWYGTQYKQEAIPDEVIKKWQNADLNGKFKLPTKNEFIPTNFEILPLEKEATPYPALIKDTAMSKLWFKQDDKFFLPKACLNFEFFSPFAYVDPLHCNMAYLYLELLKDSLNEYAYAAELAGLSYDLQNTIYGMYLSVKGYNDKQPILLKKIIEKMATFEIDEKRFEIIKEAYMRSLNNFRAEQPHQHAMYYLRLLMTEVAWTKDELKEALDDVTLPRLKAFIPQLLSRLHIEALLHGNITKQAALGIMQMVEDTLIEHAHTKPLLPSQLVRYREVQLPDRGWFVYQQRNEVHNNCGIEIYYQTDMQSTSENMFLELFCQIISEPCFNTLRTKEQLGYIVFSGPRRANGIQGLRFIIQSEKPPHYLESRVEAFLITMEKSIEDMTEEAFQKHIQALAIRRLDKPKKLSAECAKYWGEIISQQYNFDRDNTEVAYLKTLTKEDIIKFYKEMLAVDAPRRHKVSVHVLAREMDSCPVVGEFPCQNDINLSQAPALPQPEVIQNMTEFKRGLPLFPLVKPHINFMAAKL
The depositor's hits bear a star; ! = not confirmed by another sample. The entries come from a sample that favours hits as a whole.

For O=C(C[C@@H]1C[C@@H]2c3cc(NS(=O)(=O)c4ccccc4)ccc3O[C@@H]2[C@H](CO)O1)N1CCOCC1 the results were IDE exosite inh -0.99.
For Cn1cnc(S(=O)(=O)N2CCCCN3[C@@H](CO)[C@H](c4ccc(C#CC5CCCC5)cc4)[C@@H]3C2)c1 the results were IDE exosite inh 3.3.
For O=C(c1ccncc1)N1CC(=O)N2[C@H](CO)[C@H](c3ccc(-c4cccnc4)cc3)[C@@H]2C1 the results were IDE exosite inh 1.6.
Screening COc1ccccc1NC(=O)N1CC(=O)N2[C@@H](CO)[C@@H](c3ccc(C#CCC(C)C)cc3)[C@@H]2C1 returned IDE exosite inh 1.9.
Screening CCS(=O)(=O)N1CC(=O)N2[C@H](CO)[C@@H](c3ccc(-c4ccccc4)cc3)[C@@H]2C1 returned IDE exosite inh -5.4*.
CO[C@H]1CN(C)C(=O)c2cc(NC(=O)c3ccc(Oc4ccccc4)cc3)ccc2OC[C@@H](C)NC[C@@H]1C was read as IDE exosite inh -13*.
CC(=O)NC[C@H]1[C@@H](c2ccc(-c3ccccc3)cc2)[C@H](CO)N1C(=O)C1CCC1 was read as IDE exosite inh 1.9.
Screening Cc1ccccc1-c1ccc([C@@H]2[C@@H](CO)N3C(=O)CN(C(=O)Cc4ccccn4)C[C@@H]23)cc1 returned IDE exosite inh -20*.
For O=C(c1cccc(F)c1)N1CC(=O)N2[C@H](C1)[C@@H](c1ccc(-c3ccccc3)cc1)[C@@H]2CO the results were IDE exosite inh -3.4*.
`O=C(CC1CC1)N1CC(=O)N2[C@H](CO)[C@@H](c3ccc(C#Cc4cccc(F)c4)cc3)[C@H]2C1` gave IDE exosite inh -2.1.
C[C@H]1CN([C@@H](C)CO)C(=O)c2ccccc2-c2ccccc2CO[C@@H]1CN(C)C(=O)Nc1cccc(Cl)c1Cl was read as IDE exosite inh -0.067.
`CCC(=O)N1CCCCN2[C@H](CO)[C@@H](c3ccc(C#Cc4ccccc4)cc3)[C@@H]2C1` gave IDE exosite inh -9.2*.
`CC(C)(O)C#Cc1ccc([C@H]2[C@@H](CO)N3CCCCN(C(=O)c4cccnc4)C[C@@H]23)cc1` gave IDE exosite inh 1.1.
Screening N#C[C@@H]1[C@@H](c2ccc(C#Cc3ccccc3F)cc2)[C@H](CO)N1C(=O)C1CC1 returned IDE exosite inh 3.9.
For CCC(=O)N1[C@H](CO)[C@H](c2ccc(-c3ccccc3OC)cc2)[C@@H]1CNC(C)=O the results were IDE exosite inh -15*.
`CCC(=O)N1CC(=O)N2[C@H](CO)[C@@H](c3ccc(C#Cc4cccnc4)cc3)[C@H]2C1` gave IDE exosite inh -0.41.
CC(C)C#Cc1ccc([C@H]2[C@@H](CO)N3CCCCN(C(=O)NC(C)C)C[C@@H]23)cc1 was read as IDE exosite inh 1.8.
Screening CN1c2ccc(Br)cc2[C@@H]2[C@@H](CCN2C(=O)C2CCC2)[C@@H]1CO returned IDE exosite inh -0.16.
Screening N#C[C@H]1[C@@H](c2ccccc2C2=CCCCC2)[C@@H](CO)N1C(=O)Cc1ccncc1 returned IDE exosite inh 1.1.
`COc1ccccc1NC(=O)N1CC(=O)N2[C@H](C1)[C@H](c1ccc(-c3cccc(C)c3)cc1)[C@@H]2CO` gave IDE exosite inh -1.8.
For CCC(=O)N1CC(=O)N2[C@H](CO)[C@@H](c3ccc(C#CCc4ccccc4)cc3)[C@H]2C1 the results were IDE exosite inh 0.71.
For CO[C@@H]1CN(C)C(=O)c2cc(NS(=O)(=O)c3ccccc3C)ccc2OC[C@@H](C)N(S(=O)(=O)c2ccccc2)C[C@H]1C the results were IDE exosite inh 0.77.
`CO[C@@H]1CN(C)C(=O)c2cc(NC(=O)c3ccc(Oc4ccccc4)cc3)ccc2OC[C@H](C)NC[C@@H]1C` gave IDE exosite inh -8*.
`COc1cccc(-c2ccc([C@H]3[C@H](CO)N4CCCCN(CC5CC5)C[C@@H]34)cc2)c1` gave IDE exosite inh -0.72.
For O=C(CC1CC1)N1CC(=O)N2[C@H](CO)[C@@H](c3ccc(/C=C/c4ccccc4)cc3)[C@H]2C1 the results were IDE exosite inh -3.3*.
COC(=O)C[C@H]1CC[C@@H]2[C@@H](COc3ccc(NC(=O)Nc4c(C)noc4C)cc3C(=O)N2C)O1 was read as IDE exosite inh 0.36.
`CC(=O)N1CCCCN2[C@H](CO)[C@H](c3ccc(C#Cc4ccccc4F)cc3)[C@H]2C1` gave IDE exosite inh -7.3*.
O=C(C1CCOCC1)N1CC(=O)N2[C@H](CO)[C@@H](c3ccc(C#CCc4ccccc4)cc3)[C@@H]2C1 was read as IDE exosite inh -0.28.
Screening C[C@@H]1CN([C@H](C)CO)C(=O)c2ccccc2-c2ccccc2CO[C@@H]1CN(C)S(=O)(=O)c1ccc([N+](=O)[O-])cc1 returned IDE exosite inh -1.1.
Screening O=C(C1CCOCC1)N1C[C@@H]2N[C@H](C1)C2c1ccc(-c2ccccc2F)cc1 (stereo not given in full) returned IDE exosite inh -3*!.
Screening CO[C@@H](C(=O)N(C)C[C@H]1OCc2ccccc2-c2ccccc2C(=O)N([C@H](C)CO)C[C@@H]1C)c1ccccc1 returned IDE exosite inh 0.11.
Screening O=C(Nc1ccccc1F)N1CC(=O)N2[C@H](CO)[C@H](c3ccc(-c4ccc(F)cc4)cc3)[C@@H]2C1 returned IDE exosite inh 0.49.
`CCCN1CCC2(CC1)CN(Cc1ccc3c(c1)OCO3)[C@H](CO)c1[nH]c3cc(OC)ccc3c12` gave IDE exosite inh -0.73.
`O=C(c1ccc2c(c1)OCO2)N1C[C@@H]2N[C@H](C1)C2c1ccc(-c2ccccc2F)cc1` (stereo not given in full) gave IDE exosite inh -2.8.
Screening CC(=O)N(C)C[C@@H]1[C@H](c2ccc(-c3ccccc3F)cc2)[C@H](CO)N1C(C)=O returned IDE exosite inh 0.44.
Screening CN(C)CC(=O)N1CCCCN2[C@H](CO)[C@@H](c3ccc(/C=C/c4ccccc4)cc3)[C@@H]2C1 returned IDE exosite inh -12*.
For CO[C@H]1CN(C)C(=O)c2cc(NS(C)(=O)=O)ccc2OC[C@@H](C)N(C(=O)C2CCOCC2)C[C@@H]1C the results were IDE exosite inh 0.012.
`OC[C@H]1[C@H](c2ccc(/C=C/c3ccccc3)cc2)[C@H]2CN(Cc3cccnc3)CCCCN21` gave IDE exosite inh -1.9.
For COc1ccc(C#Cc2ccc([C@@H]3[C@@H](CO)N4CCCCN(Cc5ccncc5)C[C@@H]34)cc2)cc1 the results were IDE exosite inh 4.3.
Screening Cc1ccccc1S(=O)(=O)N1CCCCN2[C@H](CO)[C@H](c3ccc(-c4cccnc4)cc3)[C@@H]2C1 returned IDE exosite inh 0.85.
Screening CCS(=O)(=O)Nc1ccc2c(c1)C(=O)N(C)[C@H]1CC[C@H](CC(=O)NCCCN3CCOCC3)O[C@@H]1CO2 returned IDE exosite inh 0.45.
CO[C@H](CN(C)S(=O)(=O)c1cccc(Cl)c1)[C@@H](C)CN(C(=O)Nc1ccccc1F)[C@H](C)CO was read as IDE exosite inh 0.2.
Screening COCC#Cc1ccc([C@H]2[C@@H](CO)N3CCCCN(C(=O)CN(C)C)C[C@H]23)cc1 returned IDE exosite inh 1.1.
For CN1c2ccc(Br)cc2[C@H]2[C@H](CCN2C(=O)CN2CCOCC2)[C@@H]1CO the results were IDE exosite inh 2.2.
